Activity calls are given as the source filed them. Calls follow the shape of the dose curve; as a rule, active = well fitted curve in the direction sought with a large enough effect; inactive = no such curve, though single readings can be large or run the other way.

The target of this assay is Alpha-galactosidase A (Homo sapiens) (UniProt P06280). As to the kind of experiment: Counterscreen for Glucocerebrosidase Inhibitors: qHTS Assay for Human alpha-Galactosidase at pH 4.5 (AID 992). Conditions: purified enzyme, fluorogenic substrate; series mostly up to 76.9 µM. The text has this: NIH Chemical Genomics Center [NCGC]
Alpha-galactosidase A (Homo sapiens), sequence (P06280 whole entry, looked up): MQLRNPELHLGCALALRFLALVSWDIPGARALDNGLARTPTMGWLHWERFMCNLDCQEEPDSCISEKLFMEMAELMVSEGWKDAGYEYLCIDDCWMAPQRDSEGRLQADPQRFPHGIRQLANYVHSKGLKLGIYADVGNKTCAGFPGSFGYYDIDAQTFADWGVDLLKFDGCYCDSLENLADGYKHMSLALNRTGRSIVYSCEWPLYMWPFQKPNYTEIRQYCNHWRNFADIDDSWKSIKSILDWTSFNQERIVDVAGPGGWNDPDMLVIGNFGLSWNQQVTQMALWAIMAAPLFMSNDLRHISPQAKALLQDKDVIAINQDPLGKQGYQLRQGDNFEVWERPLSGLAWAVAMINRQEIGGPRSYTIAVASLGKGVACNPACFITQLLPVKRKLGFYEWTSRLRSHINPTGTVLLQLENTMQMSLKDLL
NIH Molecular Libraries Screening Centers Network [MLSCN]
PI Name: Zheng, Wei [NIH]
Alpha-galactosidase is a homodimeric glycoprotein that hydrolyzes the terminal alpha-galactosyl moieties from glycolipids and glycoproteins. Deficiency of this enzyme results in Fabry Disease with progressive accumulation of globotriaosylceramide and other glycosphingolipids in vascular endothelial cells that causes renal failure, myocardial infarction and stroke, and premature death in patients. It has reported that the improper folding and trafficking of alpha-galactosidase resulted from the genetic mutations may account for a significant numbers of Fabry patients. […] We optimized this alpha-galactosidase assay in 1536-well plate format for identifying the novel small molecule inhibitors with the structures other than the sugar analogs in order to develop the new pharmacological chaperones.
NCGC Assay Protocol Summary:
This is a fluorogenic enzyme assay with 4-Methylumbelliferyl alpha-D-galactopyranoside as the substrate and human […] as the enzyme preparation. Upon the hydrolysis of this fluorogenic substrate, the resulting product, […]. 4-Methyllumbelliferone, can be excited at 365 nm and emits at 440 nm which can be detected by a standard fluorescence plate reader. Data were normalized to the controls for basal activity (without enzyme) and 100% activity (with enzyme). In the AC50 values were determined from concentration-response data modeled with the standard Hill equation.
Assay buffer: 50 mM citric acid, 0.005% Tween-20, pH 4.5. (pH 4.5 is an optimal condition for this enzyme assay)
1536-well assay protocol for the human alpha-galactosidase:
(1) Add 2 ul/well of enzyme (2 nM final)
(2) Add 23 nL compounds in DMSO solution. The final titration was 0.7 nM to 77 uM.
(3) Add 1 ul of substrate (80 uM final)
(4) Incubate at room temperature for 20 min.
(5) Add 2 ul stop solution (1M NaOH and 1M Glycine mixture, pH 10)
(6) Detect the assay plate in a ViewLux plate reader (PerkinElmer) with Ex=365 nm and Em=440nm.
Keywords: Alpha-galactosidase, Fabry Disease, pharmacological chaperone, chaperone therapy, high throughput screening, alpha-galactosidase inhibitor, MLSMR, MLSCN, NIH Roadmap, qHTS and NCGC
A general note: The purpose of a counterscreen is to sort out artefacts and off-target activity.
In the case of `O=C(O)c1cc([N+](=O)[O-])ccc1NCCCc1ccccc1`, the result was inactive.

On to `NCCCCCCCCCCN`, for which the compound was called inactive.

`O=C1C(SCCO)=C(SCCO)C(=O)c2ccccc21`: the call was inactive.

On to `CC(=O)SCC[N+](C)(C)C`, for which the compound was classed as inactive.

As to `N#C/C(=C\c1ccc(O)c(O)c1)C(=O)NCc1ccccc1`, the result was inactive.

For the compound `O=Nc1ccc2oc(=O)ccc2c1`, the call was inactive.

`N=C(N)SCCc1ccc(CCSC(=N)N)cc1`: the compound was called inactive.

With `COC(=O)c1c(C)[nH]c(C)c1C(=O)c1ccccc1Cc1ccccc1`, the call was inactive.

As for `N[C@@H](CC(=O)O)C(=O)O`, the outcome was inactive.

On to `CC(C)(C=O)Cc1cc(C(C)(C)C)c(O)c(C(C)(C)C)c1`, for which the compound was classed as inactive.

For the compound `O=c1[nH]c2cc([N+](=O)[O-])c([N+](=O)[O-])cc2[nH]c1=O`, the call was inactive.

For `CC1(C)CCC=[N+]1[O-]`, the compound was classed as inactive.

Regarding `Ic1ccc(N2CCN(Cc3c[nH]c4ncccc34)CC2)cc1`, the outcome was inactive.

Turning to `COc1ccccc1CNCCCCCCNCCCCCCCCNCCCCCCNCc1ccccc1OC`, the compound was classed as inactive.

Consider `COc1cccc(C(=O)NCCN2CCN(c3ccc(Cl)cc3)CC2)c1`, for which the result was inactive.

For `N#C/C(=C\c1c[nH]c2ccccc12)C(=O)c1ccc(O)c(O)c1`, the compound was called inactive.

`CCCCCCCC/C=C\CCCCCCCC(=O)NCCO`: the result was inactive.

On to `NC(=O)C(=O)O`, for which the compound was called inactive.

With `O=C(Nc1ccccc1)c1cc([N+](=O)[O-])ccc1Cl`, the compound was called inactive.

Take `CC(C)Cc1ccc([C@H](C)C(=O)O)cc1`: the outcome was inactive.

For `C[N+](C)(CCCCCC[N+](C)(C)CCCN1C(=O)c2cccc3cccc(c23)C1=O)CCCN1C(=O)c2cccc3cccc(c23)C1=O`, the compound was called inactive.

As to `c1ccc(-c2ccccn2)nc1`, the outcome was inactive.

Consider `CCCN(CC1CC1)c1nc(C)nc(Nc2c(Cl)cc(Cl)cc2Cl)c1Cl`, for which the outcome was inactive.

As for `Cc1ccc(O)c(N=Nc2ccccc2)n1`, the compound was called inactive.

As to `O=C(O)[C@@H]1C[C@@H](C(=O)O)N1`, the outcome was inactive.

As to `COc1ccc(/C=C/C(=O)Nc2ccccc2C(=O)O)cc1OC`, the call was inactive.

With `NC[C@@H]1O[C@H](C23CC4CC(CC(C4)C2)C3)Cc2c1ccc(O)c2O`, the outcome was inactive.

Take `CC(C)NC[C@H](O)COc1cccc2[nH]ccc12`: the outcome was inactive.

Turning to `N#C/C(=C\c1ccc(O)c(O)c1)C(=O)NCCCc1ccccc1`, the outcome was inactive.

On to `C[C@@H](NC(=O)/C(C#N)=C/c1ccc(O)c(O)c1)c1ccccc1`, for which the call was inactive.

Take `NCCCS(=O)(=O)O`: the compound was classed as inactive.

Regarding `NC(N)=NC(=O)c1nc(Cl)c(N2CCCCCC2)nc1N`, the compound was classed as inactive.

Consider `CN1CCc2ccccc2Cc2[nH]c3ccccc3c2CC1`, for which the compound was called inactive.

For `NO`, the call was inactive.

`O=c1[nH]c2cc(C(F)(F)F)ccc2n1-c1cc(C(F)(F)F)ccc1O`: the result was inactive.

As to `c1cnc2c(c1)ccc1cccnc12`, the call was inactive.

Regarding `CN(C)C(N)=NCCC[C@H](N)C(=O)O`, the compound was classed as inactive.

Turning to `Oc1ccccc1O`, the compound was classed as inactive.

Turning to `N#C/C(=C\c1ccc(O)c(O)c1)C(=O)c1ccc(O)c(O)c1`, the result was inactive.

`CNCC[C@H](Oc1ccc(C(F)(F)F)cc1)c1ccccc1`: the result was inactive.

For the origin of these results see PubChem BioAssay (NCATS).
